Assay outcomes deposited in PubChem by National Center for Advancing Translational Sciences (NCATS).
LASV entry inh = blocks Lassa virus binding or cell entry; Lassa virus pseudotyped entry inhibition, cell-based qHTS; Potency, µM (highest dose often 49.2 µM), for inactives: top-dose activity change, negative = inhibition, hits mostly inhibitors; 18,000 tested, 4.1% active; AID 720533
MARV entry inh = Marburg virus entry inhibition. Marburg virus pseudotype entry/binding inhibition, cell-based. Potency, µM (series often up to 49.2 µM), inactives show top-dose activity change, negative = inhibition, actives largely listed as inhibitors. 18,000 tested, 6.5% active. AID 720532
The depositor's hits bear a star; ? = inconclusive; · = not tested or not shown; ! = repeats disagree; [ ] = dose if it differs, or a comment. Most compounds without a hit are left out; they make up all but 7.1% or so of the library. Calls follow the shape of the full dose curve; tested in HEK293 cells. % is scaled to controls: 0 for no effect and ±100 for the full control effect; potency is read from the fitted curve at half-maximal effect.

SMILES	LASV entry inh	MARV entry inh
COC(=O)c1cccc(C(=O)N2CCc3c(C(=O)OC)c(OCc4ccccn4)cc(=O)n3CC2)c1	4%	-16%
C[C@H]1CC[C@H]2C(=O)O[C@H](CO)CN2[C@H]1c1ccc(Br)cc1	·	-20%[8.59 µM]
COc1cc(O)c(C(=O)C=Cc2ccc3c(c2)OCO3)c(OC)c1	12%[8.59 µM]	10%[8.59 µM]
CN1CCN(C2=Nc3ccccc3Oc3ccc(Cl)cc32)CC1	-6%[17.8 µM]	?
COc1ccc(COC(=O)NN=C2C[C@@H](O)[C@@H](O)[C@@H]3[C@H]4C(=O)N([C@@H](C)c5ccccc5)C(=O)[C@@H]4CC[C@H]23)cc1	·	-1%[8.59 µM]
CC1O[C@@H](O[C@@H]2C(O)C[C@H](O[C@@H]3C(O)C[C@@H](OC4CC[C@@]5(C)C6CC(O)[C@@]7(C)C(C8=CC(=O)OC8)CC[C@@]7(O)C6CC[C@@H]5C4)OC3C)OC2C)CC(O)[C@H]1O (some centres not stated)	1µM*	0.56µM*
CC1(C)O[C@@H](C(O)(c2cc(C(F)(F)F)cc(C(F)(F)F)c2)c2cc(C(F)(F)F)cc(C(F)(F)F)c2)[C@H](C(O)(c2cc(C(F)(F)F)cc(C(F)(F)F)c2)c2cc(C(F)(F)F)cc(C(F)(F)F)c2)O1	-3%[8.59 µM]	-9%[8.59 µM]
c1ccc2c(N3CCNCC3)cccc2c1	0%	?
CC[N+](CC)(CC)CCOc1ccc(/C=C\c2ccccc2)cc1	20µM*	?
O=C1NC(=O)c2c1c1c3ccccc3[nH]c1c1[nH]c3ccccc3c21	-17%	?
CCON=O	10µM*	-18%
CCCCCCCCCCC1=C(C)C(=O)C(OC)=C(OC)C1=O	-9%	-5%
Clc1ccc(C2(Cn3cncn3)OCCO2)c(Cl)c1	-19%	-10%
CCOC(=O)N1CCN(Cc2ccc3c(c2)CN(C(=O)c2cc(-c4ccccc4)on2)CCO3)CC1	?	-28%
C[C@@]12CC[C@H](O)C[C@@H]1CC[C@H]1[C@H]2CC[C@@]2(C)[C@@H](C3=CC(=O)OC3)CC[C@]12O	0.89µM*	1µM*
CC1=C(C(=O)OC(C)C)C(c2cccc([N+](=O)[O-])c2)C(C(=O)OC2CN(C(c3ccccc3)c3ccccc3)C2)=C(N)N1 (configuration not stated)	-20%	-24%
CCN1C(=NCC(C)C)N[C@H](c2ccccc2)[C@H](C(=O)OC)[C@H]1C	?	8%[8.59 µM]
COC(=O)C1=C(C(=O)OC)[C@@H]2N(C)c3ccccc3[C@@]23CCC(=O)N(Cc2cc(OC)c(OC)c(OC)c2)C3=N1	-13%[8.59 µM]	-12%[8.59 µM]
CC[N+](CC)(CC)CCOc1cccc(OCC[N+](CC)(CC)CC)c1OCC[N+](CC)(CC)CC	-3%	14%
COc1ccc(CN2CCN(C(c3ccc(F)cc3)c3ccc(F)cc3)CC2)c(OC)c1OC	22µM*	10µM*
C#CCN1C(=O)[C@]2(OCCC=C[C@@H]2C)c2cc(OC)ccc21	5%[8.59 µM]	9%[8.59 µM]
OC[C@H]1O[C@@H](n2cnc3c(NCc4ccccc4)ncnc32)[C@H](O)[C@@H]1O	?	28µM*
CCC(=O)OC1(c2ccccc2)CCN(C)CC1	-6%[107 µM]	-15%[107 µM]
COC(=O)C1=C(C)N(Cc2ccccc2)C(=NCC(C)C)NC1c1cccc(C(F)(F)F)c1 (configuration not stated)	·	9%[8.59 µM]
CS(=O)(=O)CCN(CC#N)Cc1ccc(-c2ccc3ncnc(Nc4ccc(OCc5cccc(F)c5)c(Cl)c4)c3c2)o1	21%	-10%
SMILES	LASV entry inh	MARV entry inh
CC(C)[C@@]1(NC(=O)[C@@H]2C[C@@H]3c4cccc5[nH]cc(c45)C[C@H]3N(C)C2)O[C@@]2(O)[C@@H]3CCCN3C(=O)[C@H](Cc3ccccc3)N2C1=O	35µM*!	7.1µM*
CCCCN1CCC[C@@H]1CNC(=O)c1cc(C#N)c2ccccc2c1OC	?	14µM*
COC(=O)C1=C(C(=O)OC)[C@@H]2Nc3ccccc3[C@@]23C[C@@H](C(=O)OC)N(C(=O)NCCBr)C3=N1	-11%[8.59 µM]	78%[8.59 µM]
CCCCCC(=O)N1C[C@@H](O)[C@H](n2cc(C3CC3)nn2)C[C@H]1c1ccc(Cl)cc1	14%	?
O=c1[nH]c(=O)n([C@@H]2O[C@H](CO)[C@@H](O)[C@H]2O)cc1F	10µM*	?
C=CCc1ccc(OC)cc1	6.3µM*	6.3µM*
COc1cc(SC)ccc1C(=O)N1CCC(Cc2ccccc2)CC1	11µM*	-17%
CC1CCC2C(C)C(=O)OC3OC4(C)CCC1C32OO4 (configuration not stated)	?	-7%
C=C(C)C(=O)OC[C@@H]1CN2[C@H](c3ccc(Br)cc3)[C@H](C)CC[C@H]2C(=O)O1	11%[8.59 µM]	46%[8.59 µM]
C[N+](C)(C)CCOC(=O)C(O)(c1ccccc1)c1ccccc1	-17%	-10%
O=C(Nc1cc(C(F)(F)F)ccc1O)Nc1cc(C(F)(F)F)ccc1O	-3%	12%
CCC1=C[C@@H]2CN(C1)Cc1c([nH]c3ccccc13)[C@@](C(=O)OC)(c1cc3c(cc1OC)N(C)[C@H]1[C@@](O)(C(=O)OC)[C@H](OC(C)=O)[C@]4(CC)C=CCN5CC[C@]31[C@@H]54)C2	13µM*!	1.4µM*!
O[C@H]1C[C@H](c2ccccc2)N(Cc2cccs2)C[C@H]1n1cc(-c2ccc(F)cc2)nn1	-6%	?
CCCCCCC[N+](CC)(CC)CCCCc1ccc(Cl)cc1	5µM*	?
CCN1C(=O)[C@@H]2[C@H]3[C@H](O)[C@H](O)CC(=NOC[C@@H](O)COCc4ccco4)[C@@H]3CC[C@H]2C1=O	1%[8.59 µM]	-22%[8.59 µM]
O=C(C=Cc1ccccc1)Nc1cccc(C(=O)NC2CC2)c1	43%	115%
C=CCO[C@@H](Cn1ccnc1)c1ccc(Cl)cc1Cl	-1%[17.8 µM]	-5%[17.8 µM]
CCCC1COC(Cn2cncn2)(c2ccc(Cl)cc2Cl)O1 (configuration not stated)	13µM*	11µM*
COc1ccc(OC)c(-c2ccc(O)c(CN3CCc4c([nH]c5ccccc45)C3)c2)c1	?	13µM*
O=S1(=O)C=CCN1C1CCCC1	8%	30%
CN(C)CCc1c[nH]c2ccc(O)cc12	-9%	-13%
C[C@H](NCCC(c1ccccc1)c1ccccc1)c1ccccc1	?	10µM*
Cc1cc(OCCOCC[N+](C)(C)Cc2ccccc2)ccc1C(C)(C)CC(C)(C)C	25µM*	22µM*
CCCCCCN1C[C@H](n2cc(C3CC3)nn2)[C@@H](O)C[C@H]1c1ccc(C)cc1	-25%	-31%
CN1CC(CNC(=O)OCc2ccccc2)CC2c3cccc4c3c(cn4C)CC21 (configuration not stated)	?	10µM*
SMILES	LASV entry inh	MARV entry inh
C=C1C[C@H](OC(=O)C(C)(O)CCl)C2C(=C)C(=O)O[C@@H]2C2C1C[C@H](O)[C@]2(O)CCl (some centres not stated)	?	20µM*
COC1=C[C@H](C(=O)N[C@H]2CCCC[C@H]2NC(C)=O)[C@@]2(C)Cc3ccccc3[C@@H]2CC1=O	24%[8.59 µM]	-12%[8.59 µM]
O=C(O)c1cc(C(=O)O)c(C(=O)N(Cc2cccc(Oc3ccccc3)c2)[C@H]2CCCc3ccccc32)cc1C(=O)O	-6%	7%
COCCC(=O)NCC1Cc2cc(Cl)cc(-c3ccc4[nH]ccc4c3)c2O1 (configuration not stated)	7.1µM*	7.1µM*
CCCCCCCCCCCCOCCOCCOCCOCCO	-15%	-48%
NC[C@@H]1CC[C@@H](N)[C@@H](O[C@H]2[C@H](O)[C@@H](O[C@H]3O[C@H](CO)[C@@H](O)[C@H](N)[C@H]3O)[C@H](N)C[C@@H]2N)O1	-8%	7%
CC[C@@]12C=C(C=Cc3ccccc3)[C@](CC)(C1)[C@H](c1ccccc1)CC2=O	-1%[8.59 µM]	?
COC(=O)C1=C[C@@H]([C@@H](C)[C@H](OC)c2ccccc2Br)[C@@H]2OCC[C@H]12	32%[8.59 µM]	40%[8.59 µM]
CC(=O)C[C@@H](c1ccccc1)c1c(O)c2ccccc2oc1=O	-2%	-7%
